Holding throughout (details): concentration: 10 µM; 24 h
In assay [1] the test system is HCC1569. The experiment in a line: cell number relative to DMSO (% of DMSO); higher = more cells (less growth inhibition / toxicity). The method, boiled down:
(§1)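 H1.0 nuclear intensity or cell number is stated as percent of the plate control, based on the median of replicates, and HCC1569 values were smoothed for positional effects. These came from HCC1569 and TDF cells treated with compounds at 10 µM for 24 h at 37 °C in triplicate, then fixed in 3.7% formaldehyde and stained with a rabbit anti-H1.0 antibody, an AlexaFluor 647 secondary and DAPI.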

Assay [2] has as its system TDF. The description is as above. The method, boiled down: as §1
For assay [3], the system named is TDF. The assay can be described thus: H1.0 immunofluorescence intensity relative to DMSO (% of DMSO); higher = stronger H1.0 induction, active = 120 or more. The procedure, abridged:
as §1

Assay [4] has as its system HCC1569. The experiment in a line: H1.0 immunofluorescence intensity relative to DMSO (% of DMSO); higher = stronger H1.0 induction, active = 140 or more. The procedure, abridged: as §1

± gives the standard deviation of the averaged measurements.
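Wherever H1.0 immunofluorescence intensity relative to DMSO is given: TDF is a line of transformed human dermal fibroblasts of mesenchymal origin.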
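Wherever cell number relative to DMSO is given: TDF denotes transformed human dermal fibroblasts of mesenchymal origin.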

On to `CC12CCC3c4ccc(O)cc4CCC3C1CCC2O` (stereo not drawn) [beta-Estradiol], for which the results for the cell number in assay [1] and in assay [2] were 90.6 and 89.3, respectively. The H1.0 immunofluorescence intensity in assay [3] was 101 (inactive); in assay [4], 95.3 (inactive).
The like results for `CC(CN1c2ccccc2Sc2ccccc21)N(C)C.Cl` (stereo not drawn) were, in that order, 105, 105, 110 (inactive) and 112 (inactive).
As to `COC12C(COC(N)=O)C3=C(C(=O)C(C)=C(N)C3=O)N1CC1NC12` (stereo not drawn) [Mitomycin C], the cell number came to 73.2 ± 6 in assay [1] and 47.6 ± 1.8 in assay [2]. In addition, the H1.0 immunofluorescence intensity in assay [3] is 105 (inactive); in assay [4], 96.2 (inactive).
The like results for `Cc1ccccc1CNc1ncnc2c1ncn2C1OC(CO)C(O)C1O` (stereo not drawn) [Metrifudil] were, in that order, 97, 94.5, 93.7 (inactive) and 91.4 (inactive).
As for `C[N+](C)(C)CC(O)CC(=O)[O-].Cl` (racemic), the cell number worked out at 102 in assay [1] and 120 in assay [2]. The values for the H1.0 immunofluorescence intensity in assay [3] and in assay [4] were 97.1 (inactive) and 90.1 (inactive), respectively.
In the case of `CN=C(NC#N)Nc1ccc(C2=NNC(=O)CC2C)cc1` (stereo not drawn) [Siguazodan], the results for the cell number in assay [1] and in assay [2] were 103 and 104, respectively. Besides, the H1.0 immunofluorescence intensity in assay [3] is 95.4 (inactive); in assay [4], 115 (inactive).
In the case of `Cl.Cl.Cl.Ic1ccc(N2CCN(Cc3c[nH]c4ncccc34)CC2)cc1` [L-750,667 trihydrochloride], the cell number in assay [1] came out at 103; in assay [2], 101. In addition, the H1.0 immunofluorescence intensity is 103 (inactive) in assay [3] and 108 (inactive) in assay [4].
On to `COc1ccc(-n2[nH]c3c(cnc4ccccc43)c2=O)cc1` [2-(4-methoxyphenyl)-1H-pyrazolo[4,3-c]quinolin-3(2H)-one], for which the results for the cell number in assay [1] and in assay [2] were 103 and 87.8, respectively. For the same compound, the figures for the H1.0 immunofluorescence intensity in assay [3] and in assay [4] were 98.5 (inactive) and 93.6 (inactive), respectively.
As to `O=C(CCc1ccc(O)cc1)c1c(O)cc(O)cc1OC1OC(CO)C(O)C(O)C1O` (stereo not drawn) [Phlorizine], the cell number in assay [1] is 101; in assay [2], 99.3. In addition, the figures for the H1.0 immunofluorescence intensity in assay [3] and in assay [4] were 102 (inactive) and 97.1 (inactive), respectively.
Regarding `CC1(C)CNc2cc(NC(=O)c3cccnc3NCc3ccncc3)ccc21` [Motesanib], the cell number was determined as 90 in assay [1] and 91.4 in assay [2]. In addition, the H1.0 immunofluorescence intensity in assay [3] is 107 (inactive); in assay [4], 106 (inactive).
Regarding `O=Cc1c2[nH]c3ccccc3c2cc2[nH]c3ccccc3c12` [6-Formylindolo [3,2-B] carbazole], the cell number in assay [1] stood at 101; in assay [2], 99. The H1.0 immunofluorescence intensity in assay [3] is 91.4 (inactive); in assay [4] it was 100 (inactive).
On to `COc1ccccc1OCC(O)CN1CCN(CC(=O)Nc2c(C)cccc2C)CC1.Cl.Cl` (stereo not drawn) [Ranolazine dihydrochloride], for which the cell number turned out to be 104 in assay [1] and 107 in assay [2]. Besides, the figures for the H1.0 immunofluorescence intensity in assay [3] and in assay [4] were 97.9 (inactive) and 99.9 (inactive), respectively.
Turning to `c1ccc(C(OC2CCN(CCCc3nn[nH]n3)CC2)c2ccccc2)cc1` [4-(benzhydryloxy)-1-[3-(1H-tetraazol-5-yl)propyl]piperidine], the cell number in assay [1] was found to be 104; in assay [2], 102. In addition, the figures for the H1.0 immunofluorescence intensity in assay [3] and in assay [4] were 92.8 (inactive) and 107 (inactive), respectively.
On to `CN(C)CCOC(c1ccccc1)c1ccccc1.Cl` [Diphenhydramine.HCl], for which the cell number was found to be 106 in assay [1] and 103 in assay [2]. Also, the H1.0 immunofluorescence intensity in assay [3] is 100 (inactive); in assay [4], 107 (inactive).
Consider `O=C(O)CP(=O)(O)O` [Phosphonoacetic acid], for which the cell number in assay [1] amounted to 101; in assay [2] it was 109. Besides, the H1.0 immunofluorescence intensity in assay [3] is 95.9 (inactive); in assay [4] it was 96.9 (inactive).
Consider `CC12C=Cc3occc3C1CCC13CC(=O)C(CCC12)C3` (stereo not drawn) [16-Oxokahweol], for which the values for the cell number in assay [1] and in assay [2] were 97.7 and 98.5, respectively. For the same compound, the H1.0 immunofluorescence intensity was 91.4 (inactive) in assay [3] and 99.3 (inactive) in assay [4].
`CS(=O)(=O)CCNCc1ccc(-c2ccc3ncnc(Nc4ccc(OCc5cccc(F)c5)c(Cl)c4)c3c2)o1.Cc1ccc(S(=O)(=O)O)cc1.Cc1ccc(S(=O)(=O)O)cc1` [Lapatinib ditosylate]: the cell number in assay [1] is 88.5; in assay [2] it was 94.3. The values for the H1.0 immunofluorescence intensity in assay [3] and in assay [4] were 93.5 (inactive) and 110 (inactive), respectively.
The like results for `CN(C)CCN(Cc1cccs1)c1ccccn1.Cl` [Methapyrilene hydrochloride] were, in that order, 112, 95.7, 93 (inactive) and 92.7 (inactive).
`CC(O)C1C(=O)N2C(C(=O)O)=C(SCCN=CN)CC12` (stereo not drawn) [Imipenem]: the values for the cell number in assay [1] and in assay [2] were 111 and 109, respectively. For the same compound, the H1.0 immunofluorescence intensity in assay [3] was 97.1 (inactive); in assay [4], 102 (inactive).
`CC=C(C)C(=O)OC1CC(C)=CC(=O)C2(C)CCC(O)(C(C)C)C12` (stereo not drawn) [Lapidin]: the figures for the cell number in assay [1] and in assay [2] were 104 and 102, respectively. In addition, the H1.0 immunofluorescence intensity is 95.4 (inactive) in assay [3] and 93.9 (inactive) in assay [4].
For `COc1ccc(-c2coc3cc(O)ccc3c2=O)cc1` [Formononetin], the figures for the cell number in assay [1] and in assay [2] were 104 and 103, respectively. The H1.0 immunofluorescence intensity is 87.5 (inactive) in assay [3] and 80.9 (inactive) in assay [4].
Turning to `O=C1Nc2ccc(Cl)cc2C(C#CC2CC2)(C(F)(F)F)O1` (stereo not drawn) [Efavirenz], the cell number in assay [1] came out at 101; in assay [2], 98.5. The H1.0 immunofluorescence intensity is 97.6 (inactive) in assay [3] and 111 (inactive) in assay [4].

The values are drawn from the supplement of paper PMC7156485.
